The campaign covered roughly 2,000 compounds. Fewer than 10 were called active. The list is a sample of the results. Unmarked numbers belong to inactive results.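 Rule for the calls: active = growth inhibition of at least 75% in every replicate, which also brings the mean inhibition to 75% or more; inconclusive = mean inhibition 75% or more but some replicate under 75%; inactive = the rest.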

Consider 47 molecules from PubChem BioAssay AID504594 (Broad Institute, 2011).

This experiment in a line: reduced viability of yeast carrying PfHsp90 – S. cerevisiae, BacTiter-Glo luminescence, antimalarial PfHsp90 inhibitor project, primary screen (AID 504594).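 Note: 0% = DMSO neutral control wells and 100% = 20 µM radicicol control wells; higher value means stronger growth inhibition because the sign is flipped.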 The note with it: S. cerevisiae expressing PfHsp90, BacTiter-Glo growth, 48 h; at 9.4 µM; hits give high values.
As for `NS(=O)(=O)c1ccc(CCNC(=O)C2CCCN2C(=O)OCc2ccccc2)cc1` (configuration not stated), the growth inhibition is -1.5%.
For `CC1(C)CC(CC(=O)O)(c2ccc(Cl)cc2)CCO1` (configuration not stated), the growth inhibition was 4.78%.
The value for `O=c1ccc2c(o1)/C(=C/C=C(Cl)Cl)CCC2` was -2.29%; that for `CC(C)c1ccc2[nH]c3c(c2c1)CCCC3=O` was 0.593%.
The value for `COc1cc2c(cc1OC)C1(CCCC1)CNC2c1cccc([N+](=O)[O-])c1` (configuration not stated) was -7.37%.
As for `Cc1ccc2[nH]c3c(c2c1)CN(C(=O)CN1CCSCC1)CC3`, the growth inhibition is -8.61%.
The result for `CCOC(=O)N1c2ccccc2C=CC1OCC` (configuration not stated) reads -5.21%.
On to `N#Cc1cc2c([nH]c1=O)CCCC2`, for which the growth inhibition is 8.49%.
The value for `c1ccc(-c2ccc(C(c3ccccc3)n3ccnc3)cc2)cc1` (configuration not stated) was 91.6% (active).
In the case of `CCN(CC)CCN1C(=O)C(=O)/C(=C(/O)c2c(C)[nH]c(C(=O)OC)c2C)C1c1cccnc1` (configuration not stated), the growth inhibition was -4.71%.
The value for `CC(=O)N1CCn2c3c(c4cc(C)ccc42)CCCC31` (configuration not stated) was -11.1%; that for `Cc1csc(CCc2nc(C)cs2)n1` was 0.825%.
The value for `COc1ccc(CNC(=O)N[C@H](C(=O)O)C(C)C)cc1OC` was -0.856%; that for `C[N+]12CCCCC1C(COC(=O)c1ccc3c(c1)OCO3)CCC2` (configuration not stated) was 1.34%; that for `Cc1cccc2c1CC(C)(C)N/C2=C\C(N)=O` was 1.18%.
The result for `O=C(NCCc1cccc(F)c1)[C@@H]1CSC2c3ccccc3C(=O)N21` (some centres not stated) reads 3.04%; that for `Cc1ccsc1C1NC(=O)c2ccccc2N1` (configuration not stated), -12.4%; that for `Nc1nc2c(nc(SCc3ccccc3Br)n2C2OC(CO)C(O)C2O)c(=O)[nH]1` (configuration not stated), -22.3%.
Take `CCSc1nc(O)c(C2OC(=O)c3c2ccc(OC)c3OC)c(=O)n1CC` (configuration not stated): the growth inhibition is 9.9%.
The value for `CC(=O)c1ccc(CCCCCCCCCC(=O)O)s1` was -16.6%; that for `Cn1nc(-c2ccc(Cl)cc2)nc2c(=O)n(C)c(=O)nc1-2` was 104% (active); that for `COc1ccc(C(=O)O)cc1F` was -4.03%.
The result for `CC(C)NS(=O)(=O)c1ccc(OCC(=O)Nc2cccc(F)c2)cc1` reads 4.62%; that for `CC1(C)Cc2nc3sc4c(=O)n(CC(N)=O)cnc4c3cc2CO1`, -2.88%.
The result for `OCCC1CN(Cc2ccccc2-c2ccco2)CCN1C1CCCC1` (configuration not stated) reads -5.78%; that for `COC1CCN(Cc2cn(Cc3ccccc3)nc2-c2cc3ccccc3o2)CC1`, 3.22%; that for `CC(C)CC(=O)NC(NC(=O)CC(C)C)c1cccc([N+](=O)[O-])c1`, 2.96%.
Consider `Cc1ccc(P(=O)(CSC(=N)N)c2ccc(C)cc2)cc1`, for which the growth inhibition is -1.66%.
The result for `CC1(C)CC(=O)c2cnc(NC(=O)C3CCCC3)nc2C1` reads 0.802%; that for `Cn1c(=O)[nH]c2nnc(-c3ccc(Cl)c(Cl)c3)nc2c1=O`, 1.34%.
The value for `O=C(O)c1ccccc1OCCOc1ccccc1` was 3.6%; that for `CC1(C)CC(C(CC(=O)O)c2ccccc2)CCO1` (configuration not stated) was -0.107%; that for `O=C(Nc1ccc(F)c([N+](=O)[O-])c1)c1ccc2c(c1)OCCO2` was -4.38%.
The value for `Cc1cc(=O)oc2cc(OC(C)C(=O)NCC3CCCO3)ccc12` (configuration not stated) was -2.4%.
For the molecule `CC12CC(c3ccccc3O1)C(C(=O)N1CCOCC1)C(=O)N2` (configuration not stated), the growth inhibition is -11.3%.
The result for `CS(=O)c1ccccc1O` (configuration not stated) reads 14.9%.
The value for `CCOC(=O)N1CCc2[nH]c3ccc(C)cc3c2C1` was -0.0125%.
The result for `O=Cc1ccccc1Oc1ccccc1` reads -0.351%; that for `Cc1nc2ccccc2n1CC(=O)NC1CCCC1`, -8.15%.
`COC(=O)[C@@H](N)CS`: the growth inhibition was -1.65%.
With `COc1cccc(CC(=O)NCC2COc3ccccc3O2)c1OC` (configuration not stated), the growth inhibition is 12.9%.
In the case of `CCOC(=O)C1=C(N)Oc2c(oc(CO)cc2=O)C1c1ccc(F)c(F)c1` (configuration not stated), the growth inhibition was -16.3%.
The value for `O=C(O)c1ccc(OCCn2ccnc2)cc1` was -4.4%.
The value for `COc1ccc2[nH]c(=O)c(CNC3CCCCC3)cc2c1` was -29%.
As for `C[C@H](NC(=O)C1(c2ccccc2)CCN(C(=O)[C@H]2CSCN2C(=O)OC(C)(C)C)CC1)C(=O)O`, the growth inhibition was -9.59%.
The value for `C=C(C)c1nc2cc(OC)c(OC)cc2c(=O)o1` was 12.6%; that for `Cc1[nH]c2ccccc2c1C(=O)C(=O)NCc1ccco1` was 5.84%.
